Bioassay records from PubChem.
The sample as a whole holds a higher share of hits than the screen did.
CBFb RUNX1 block: blocks binding between human CBF-beta and RUNX1 | 230,000 tested, under 10 active | Potency, µM (doses to about 59.8 µM), without a hit: at the highest dose activity, negative = inhibition, actives largely listed as inhibitors | AlphaScreen CBFb-His/RUNX1-biotin binding, biochemical | AID 1477 | Q01196+Q13951; note: % of control where 0% means no effect
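CBFb-His/RUNX1-biotin, 30 nM each, preincubated 20 min RT; compound 15 min RT; Ni + streptavidin beads 50 ng each, 90 min RT; AlphaScreen read.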
Lamin A splicing: modulators of lamin A splicing. Potency, µM (doses to about 46.1 µM), without a hit: at the top dose ratio change, negative = inhibition, actives largely listed as inhibitors. 0.01% of 200,000 active. HeLa LMNA splicing GFP/RFP minigene ratio, 48 h; active = well fitted inhibition curve with a large enough effect in the signal ratio, with a control signal flat, not every such curve was filed as active; inconclusive = small, poorly fitted or top-dose-only effect, or effect the other way, or a change in a side signal; the % refers to the signal ratio; note: potency is the fitted concentration of half-maximal effect; % is set by controls: 0 for no effect and ±100 for the full control effect
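S3 HeLa stable clones carrying a lamin A-EGFP splicing minigene plus DsRed2 were seeded at 600 cells/well in Opti-MEM with 2% FBS, pin-dosed and incubated 48 h at 37°C. Acumen cytometry (488 nm) gave the GFP/RFP total-intensity ratio.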
Menin MLL FP FL: displaces fluorescein MLL peptide from human menin; Fluorescence polarization, fluorescein-MLL peptide displacement from menin; FP activity change, % at 61.4 µM; 290,000 tested, under 10 active; active = well fitted curve in the direction sought with a large enough effect in the polarisation, not every such curve was filed as active; inconclusive = small, poorly fitted or top-dose-only effect, or effect the other way, or a change in a side signal; inactive = no such curve, though single readings can be large or run the other way; the % refers to the polarisation; note: % of control where 0% means no effect
MLL CXXC-DNA inh: inhibitors of human MLL CXXC domain-DNA interaction | Potency, µM (top dose mostly 115 µM), inactives show at the highest dose activity change, negative = inhibition, actives largely listed as inhibitors | 0.037% of 290,000 active | Q03164 | MLL-CXXC / FITC-HOXA9 DNA fluorescence polarization | AID 2662; active = well fitted inhibition curve with a large enough effect in the polarisation, with a control signal flat, not every such curve was filed as active; inconclusive = small, poorly fitted or top-dose-only effect, or effect the other way, or a change in a side signal; inactive = no such curve, though single readings can be large or run the other way; the % refers to the polarisation; note: potency is the fitted concentration of half-maximal effect
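Fluorescence polarization: 7 uM MLL-CXXC (stock) preincubated 5 min with compounds, then 50 nM fluorescein-HOX-A9 DNA (stock) added; 30 min ambient. Buffer 50 mM Tris-HCl pH 7.5, 50 mM NaCl, 1 mM DTT, 0.05% BSA.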
Menin-MLL TR inh: menin-MLL binding inhibition, Texas Red mutant peptide; O00255; Menin + Texas Red MLL mutant peptide, fluorescence polarization; Potency, µM (doses to about 61.6 µM), without a hit: top-dose FP activity change, negative = inhibition, hits mostly inhibitors; 0.23% of 270,000 active; active = well fitted inhibition curve with a large enough effect in the polarisation, with a control signal flat, not every such curve was filed as active; inconclusive = small, poorly fitted or top-dose-only effect, or effect the other way, or a change in a side signal; inactive = no such curve, though single readings can be large or run the other way; the % refers to the polarisation; note: potency is the fitted concentration of half-maximal effect; % of control where 0% means no effect
Target sequence (O00255 whole entry, looked up): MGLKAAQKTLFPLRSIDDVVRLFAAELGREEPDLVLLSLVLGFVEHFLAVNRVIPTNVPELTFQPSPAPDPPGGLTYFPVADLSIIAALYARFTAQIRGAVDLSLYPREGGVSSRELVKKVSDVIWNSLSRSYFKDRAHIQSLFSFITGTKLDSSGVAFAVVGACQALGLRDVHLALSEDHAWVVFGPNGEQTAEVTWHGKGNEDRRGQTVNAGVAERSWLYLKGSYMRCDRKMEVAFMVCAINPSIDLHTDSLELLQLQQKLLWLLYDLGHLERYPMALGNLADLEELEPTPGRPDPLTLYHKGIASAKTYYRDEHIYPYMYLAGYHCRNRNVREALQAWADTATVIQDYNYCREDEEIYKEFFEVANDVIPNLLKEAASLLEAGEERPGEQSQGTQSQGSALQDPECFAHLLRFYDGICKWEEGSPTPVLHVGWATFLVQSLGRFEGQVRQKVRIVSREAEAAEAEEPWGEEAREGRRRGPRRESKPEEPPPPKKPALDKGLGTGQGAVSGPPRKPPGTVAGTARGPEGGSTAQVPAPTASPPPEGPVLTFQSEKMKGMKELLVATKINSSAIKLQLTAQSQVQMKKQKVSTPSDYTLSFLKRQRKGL
MLL CXXC FP-Fl: MLL CXXC-DNA interaction inhibition, fluorescein FP. shares compounds with MLL CXXC-DNA inh. MLL CXXC-DNA binding, fluorescein FP. Potency, µM (top dose mostly 345 µM), without a hit: at the top dose activity change, negative = inhibition, most hits filed as inhibitors. 70% of 200 active. AID 624160; note: potency is the fitted concentration of half-maximal effect; nearly all actives have a fitted effect of over 80% in size
MLL CXXC FP-TR: disrupts human MLL CXXC domain binding to DNA, Texas Red; shares compounds with MLL CXXC-DNA inh; MLL CXXC-DNA binding, Texas Red fluorescence polarization; Potency, µM (top dose mostly 345 µM), for inactives: top-dose activity change, negative = inhibition, most hits filed as inhibitors; 40% of 200 active; note: potency is the fitted concentration of half-maximal effect; % is set by controls: 0 for no effect and ±100 for the full control effect; nearly all actives have a fitted effect of over 75% in size
MLL CXXC TRF: MLL CXXC-DNA interaction inhibition, HTRF readout. 30% of 210 active. Potency, µM (doses to about 172 µM), without a hit: at the top dose activity change, negative = inhibition, usual class: inhibitors. shares compounds with MLL CXXC-DNA inh. AID 624162. MLL CXXC-DNA binding, HTRF, biochemical; note: % is set by controls: 0 for no effect and ±100 for the full control effect; nearly all actives have a fitted effect of over 80% in size
An asterisk follows results filed as active; ? = inconclusive; · = no result shown; [ ] = remark or other dose. Unless noted, calls come from the whole dose curve; as a rule, active = well fitted curve in the direction sought with a large enough effect; inconclusive = small, poorly fitted or top-dose-only effect, or another doubt; inactive = no such curve, though single readings can be large; an effect the other way counts as inactive or inconclusive.

SMILES	CBFb RUNX1 block	Lamin A splicing	Menin MLL FP FL	MLL CXXC-DNA inh	Menin-MLL TR inh	MLL CXXC FP-Fl	MLL CXXC FP-TR	MLL CXXC TRF
Cc1ccc(/C=C2/C(=O)c3ccc(C(=O)O)cc3C2=O)o1	?	-2.1%[46 µM]	?	39.8µM*	?	?	?	38.5µM*
O=C1c2ccccc2-c2n[nH]c3cccc1c23	8.8%	?	?	?	?	35.6µM*	?	17.9%
O=c1[nH]c(S)c(/C=C2\C=Nc3ccccc32)s1	?	·	?	35.5µM*	·	126µM*	?	?
C#CC(C)OC(=O)Nc1cccc(Cl)c1 (configuration not stated)	-14.9%	·	?	·	28.4%	·	·	·
CCn1c(=O)c2ccccc2n(Cc2cccc(C)c2)c1=O	·	·	0.9	-7.5%	5.7%	·	·	·
OC(Cn1cncn1)(c1ccc(F)cc1)c1ccc(Cl)cc1 (configuration not stated)	·	·	1.3	89.1µM*	-5.7%	?	-18.5%	-0.6%
CC(=O)Oc1ccc2c(c1)Oc1cc(OC(C)=O)ccc1C21OC(=O)c2ccccc21	2.6%	?	?	?	?	0.0225µM*	34.1%	3.0%
N.N.O=C(O)C1(C(=O)O)CCC1.[Pt]	?	?	?	?	6.0%	8.0%	?	48.5µM*
Cc1ccc(C=C2C(=O)c3ccccc3C2=O)o1	?	-2.2%	8.4	0.2%	24.4%	·	·	·
NS(=O)(=O)c1ccc(NC2=CC(=O)C(=O)c3ccccc32)cc1	·	·	-5.4	?	?	?	?	107.8%
Fc1ccccc1COc1ccc(Br)cc1CNCc1cccnc1	-2.2%	2.5%[46 µM]	-4.7	?	?	?	?	-9.5%
CCN(CC)C1=CC2=CC(=C(C#N)C#N)CCC2CC1 (configuration not stated)	7.5%	?	?	?	?	·	·	·
CN1CCC(=O)N(C(CSc2ccc(Br)cc2)c2ccccc2)CC1 (configuration not stated)	-0.7%	·	0.5	·	-12.2%	·	·	·
C=Cc1c(C)/c2[n-]/c1=C\c1[n-]c(c(CC)c1C)/C=c1\[n-]c3c(c1C)C(=O)C(C(=O)[O-])C=3c1[n-]c(c(C)c1CCC(=O)[O-])\C=2.[Cu].[Na+].[Na+] (configuration not stated)	·	?	-26.5	?	?	44.8µM*	126µM*	7.69µM*
Cc1nc2nc(-c3ccc(Cl)cc3)cn2nc1C	-1.5%	2.8%	-2.3	-1.7%	·	·	·	·
COc1ccc(NC(=O)N2CCc3nc(-c4ccc(OC)cc4C)c4c(c3C2)CO[C@@H](c2ccccc2)C4)cc1	8.8%[13.1 µM]	-3.2%[9.22 µM]	-2.4[11.7 µM]	·	-21.2%[11.7 µM]	·	·	·
O=C1OC(c2ccc(Cl)cc2)/C(=C(/O)c2ccccc2)C1=O (configuration not stated)	0.2%	-3.7%	-1.8	?	34.3%	5.2%	126µM*	30.5%
Cc1ccc2cc(N)ccc2n1	-5.5%	?	-7.3	-8.6%	2.3%	·	·	·
CN1C(=O)C(=O)/C(=C(/O)c2ccc(Br)cc2)C1c1ccc(Cl)cc1 (configuration not stated)	·	·	-2.2	-2.9%	18.0%	·	·	·
Fc1ccccc1COc1ccc(Br)cc1CNCc1ccncc1	0.0%	0.2%	-1.0	-19.8%	?	·	·	·
S=C(NC1CCCCC1)N1CCN(C2CCCCC2)CC1	-0.7%	·	-10.5	?	?	?	13.7%	-0.3%
Cc1cc(N)c2cc(NC(=O)Nc3ccc4nc(C)cc(N)c4c3)ccc2n1	·	·	-29.9	·	15.8µM*	8.95µM*	?	9.68µM*
Cc1ccc(Sc2ccccc2CN(C)C)c(N)c1	19.0%	·	1.8	·	-0.2%	·	·	·
Oc1nc(Nc2ccc(F)cc2)sc1/C=C1\C=Nc2ccccc21	-7.2%	·	24.9	24.0%	·	·	·	·
CCCCC1(C)OC(=O)C(=Cc2ccc(-c3ccc(Cl)c(C(=O)O)c3)o2)C(=O)O1 (configuration not stated)	?	·	19.6	39.8µM*	·	22.5µM*	44.8µM*	48.5µM*
SMILES	CBFb RUNX1 block	Lamin A splicing	Menin MLL FP FL	MLL CXXC-DNA inh	Menin-MLL TR inh	MLL CXXC FP-Fl	MLL CXXC FP-TR	MLL CXXC TRF
COCCNC(=O)/C(C#N)=C/c1c(N2CCN(C)CC2)nc2c(C)cccn2c1=O	·	·	-1.0	-6.0%	15.4%	·	·	·
Nc1c(C(=O)O)ccc2c1C(=O)c1ccccc1C2=O	-20.0%	?	?	?	?	·	·	·
CN=C1C=CC(=C(c2ccc(N(C)C)cc2)c2ccc(N(C)C)cc2)C=C1	·	·	-5.7	-1.3%	?	·	·	·
Cn1nc(-c2ccc(Cl)cc2)nc2c(=O)n(C)c(=O)nc1-2	·	?	?	31.6µM*	?	142µM*	?	48.2%
O=C(NC1CCCCC1)N1CCN(C2CCCCC2)CC1	6.5%	0.5%	0.4	4.5%	-6.5%	·	·	·
O=C(CSc1nccn1-c1ccc(F)cc1)Nc1ccc(OC(F)(F)F)cc1	·	13.1%[46 µM]	·	·	·	·	·	·
N#CC(C#N)=C1C=C2C=C(N3CCCCC3)CCC2CC1 (configuration not stated)	5.2%	?	·	?	?	0.142µM*	126µM*	198.7%
Cc1nc2nc(-c3cccs3)cn2nc1C	-13.2%	-3.0%	?	35.5µM*	-0.7%	126µM*	-2.9%	-1.2%
CCN1CCN(c2nc3c(C)cccn3c(=O)c2/C=C(\C#N)C(=O)NCCOC)CC1	·	·	-5.4	31.6µM*	-1.7%	8.4%	5.1%	41.7%
Nc1ccc2cc3ccc(N)cc3nc2c1	·	?	?	?	-14.8%	1.13µM*	35.6µM*	?
CC(=O)c1c(-c2ccccc2)[nH]c2ccccc12	·	·	3.7	3.8%	-30.0%	·	·	·
CCn1c(=O)c2ccccc2n(Cc2ccc([N+](=O)[O-])cc2)c1=O	·	·	-3.0	?	21.8%	?	?	22.1%
CS(=O)(=O)n1nc(-c2ccc(Cl)cc2)nc1N	8.3%	-7.6%[46 µM]	0.2	-14.3%	3.8%	·	·	·
COc1ccc(C2OC34CCCCC3C(C#N)(C#N)C2(C#N)C(=N)O4)cc1 (configuration not stated)	8.5%	14.1%	?	28.2µM*	?	142µM*	113µM*	-3.1%
O=C(O)/C=C/C(=O)c1c(-c2ccccc2)[nH]c2ccccc12	·	·	5.2	?	80.4%	7.11µM*	159µM*	48.5µM*
Nc1cc(C(=O)O)c(N)c2c1C(=O)c1ccccc1C2=O	·	·	?	31.6µM*	·	113µM*	40µM*	149.7%
